Each structure is given as a SMILES string. Unmarked numbers belong to inactive results. Inconclusive results are not listed. Active and inactive are the calls of the source. Calls come from the whole dose curve.

The target of experiment [1] is Acetylcholinesterase (Homo sapiens) (UniProt P22303). Briefly: Acetylcholinesterase (AChE) small molecule antagonists: colormetric cell-based qHTS assay (AID 1347395). Note: nearly all actives have a fitted effect of over 30% in size. In a few lines: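 Colorimetric readout: DTNB quantifies thiocholine from acetylthiocholine hydrolysed by endogenous AChE of SH-SY5Y cells (2,000/well, plated overnight). Compound pretreatment 30 min, substrate incubation 90 min, both 37 C.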

Experiment [2] shares this target. Briefly: Acetylcholinesterase (AChE) small molecule antagonists: enzyme-based qHTS assay (AID 1347397). Note: nearly all actives have a fitted effect of over 55% in size. Note: potency is the fitted concentration of half-maximal effect. Conditions: Potency: AChE enzyme activity inhibition; outcome: AChE enzyme activity inhibition. In outline:
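Absorbance-based detection of thiocholine with DTNB served as the read-out. Recombinant human AChE was exposed to compound for 30 min at RT before a 10 min RT incubation with acetylthiocholine.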

Experiment [3] has the same target. Briefly: Acetylcholinesterase (AChE) small molecule antagonists: fluorescence cell-based qHTS assay (AID 1347398). Note: nearly all actives have a fitted effect of over 50% in size. Conditions: Potency: AChE activity; outcome: AChE activity. In outline:
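Fluorimetric cell-based assay: intact SH-SY5Y cells, 30 min compound preincubation at 37 C, acetylthiocholine substrate with thiol probe Thiolite Green, 40 min RT development, fluorescence 490/520 nm.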

For experiment [4] the target is unchanged. Nature of the experiment: Acetylcholinesterase (AChE) small molecule antagonists: enzyme-based qHTS assay with human liver microsomes (AID 1347399). Note: nearly all actives have a fitted effect of over 60% in size. Conditions: Potency: qHTS inhibition; outcome: qHTS inhibition. In outline: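 Recombinant human AChE (50 mU/mL in the enzyme mix) and human liver microsomes (0.25 mg/mL final) were preincubated with compound and NADPH (0.25 mg/mL final) for 30 min at 37 C. Acetylthiocholine/DTNB was then added; thiocholine was read colorimetrically after 10 min at room temperature.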
% is set by controls: 0 for no effect and ±100 for the full control effect.

Sequence of Acetylcholinesterase (Homo sapiens) (P22303 whole entry, looked up): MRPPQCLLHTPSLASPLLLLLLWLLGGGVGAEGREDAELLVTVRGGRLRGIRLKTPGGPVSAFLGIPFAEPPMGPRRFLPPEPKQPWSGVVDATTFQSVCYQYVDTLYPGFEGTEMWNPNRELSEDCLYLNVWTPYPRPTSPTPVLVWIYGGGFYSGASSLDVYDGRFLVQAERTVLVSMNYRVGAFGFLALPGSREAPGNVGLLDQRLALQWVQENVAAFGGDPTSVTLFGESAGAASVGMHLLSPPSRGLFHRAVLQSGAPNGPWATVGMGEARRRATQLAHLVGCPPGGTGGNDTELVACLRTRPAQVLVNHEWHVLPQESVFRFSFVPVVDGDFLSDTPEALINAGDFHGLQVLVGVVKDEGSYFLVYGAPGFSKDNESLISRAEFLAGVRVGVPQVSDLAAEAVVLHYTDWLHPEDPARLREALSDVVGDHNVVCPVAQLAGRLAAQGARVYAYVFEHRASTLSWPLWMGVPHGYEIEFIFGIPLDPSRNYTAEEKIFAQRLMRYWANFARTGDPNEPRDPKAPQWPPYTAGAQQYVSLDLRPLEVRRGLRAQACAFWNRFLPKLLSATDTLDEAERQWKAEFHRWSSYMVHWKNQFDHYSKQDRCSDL

With `CCCCCCCOC(=O)c1ccccc1C(=O)OCCCCCCC`, the Potency result in experiment [1], in experiment [2], in experiment [3] and in experiment [4] was “inactive” each time.
For the compound `Fc1ccc(C(c2ccc(F)cc2)N2CCN(C/C=C/c3ccccc3)CC2)cc1`, the Potency result in experiment [1], in experiment [2], in experiment [3] and in experiment [4] was “inactive” throughout.
Turning to `CC1=C(/C=C/C(C)=C/C=C/C(C)=C\C=O)C(C)(C)CCC1`, the Potency result in experiment [1], in experiment [2], in experiment [3] and in experiment [4] was “inactive” in each case.
Consider `CCOC(C)(C)C`, for which the Potency result in experiment [1], in experiment [2], in experiment [3] and in experiment [4] was “inactive” throughout.
For the compound `c1ccc(CN(CC2=NCCN2)c2ccccc2)cc1`, the Potency result in experiment [1], in experiment [2], in experiment [3] and in experiment [4] was “inactive” throughout.
In the case of `CC1COc2c(N3CCN(C)CC3)c(F)cc3c(=O)c(C(=O)O)cn1c23` (stereo not drawn), the Potency result in experiment [1], in experiment [2], in experiment [3] and in experiment [4] was “inactive” throughout.
`O=C(O)c1cc(-c2ccc(F)cc2F)ccc1O`: the Potency result in experiment [1], in experiment [2], in experiment [3] and in experiment [4] was “inactive” each time.
Turning to `C=C1CCC2CC1C2(C)C` (stereo not drawn), the Potency entry in experiment [1], in experiment [2], in experiment [3] and in experiment [4] was “inactive” in each case.
For the compound `COc1ccc2nc(NC(=O)Nc3ccccc3)sc2c1`, the Potency result in experiment [1], in experiment [2], in experiment [3] and in experiment [4] was “inactive” throughout.
For `CC(=O)CC(=O)OC(C)(C)C`, the Potency result in experiment [1], in experiment [2], in experiment [3] and in experiment [4] was “inactive” each time.
For `CC(C)C(C)C`, the Potency result in experiment [1], in experiment [2], in experiment [3] and in experiment [4] was “inactive” in each case.
Regarding `Cc1ncc([N+](=O)[O-])n1CC(C)O` (stereo not drawn), the Potency entry in experiment [1], in experiment [2], in experiment [3] and in experiment [4] was “inactive” throughout.
`CN1[C@@H]2CC[C@H]1CC(NC(=O)n1c(=O)[nH]c3ccccc31)C2` (stereo partly drawn): the Potency result in experiment [1], in experiment [2], in experiment [3] and in experiment [4] was “inactive” each time.
Consider `O=CN1CCOCC1`, for which the Potency entry in experiment [1], in experiment [2], in experiment [3] and in experiment [4] was “inactive” throughout.
With `COC(C)OC`, the Potency result in experiment [1], in experiment [2], in experiment [3] and in experiment [4] was “inactive” throughout.
As for `CCCCC1CCCCC(=O)O1` (stereo not drawn), the Potency entry in experiment [1], in experiment [2], in experiment [3] and in experiment [4] was “inactive” throughout.
For `CCCCCCCCCCCCCCCC/C=C/C1CC(=O)OC1=O` (stereo not drawn), the Potency entry in experiment [1], in experiment [2], in experiment [3] and in experiment [4] was “inactive” in each case.
Regarding `CCCCCCCCCC(C)C=O` (stereo not drawn), the Potency result in experiment [1], in experiment [2], in experiment [3] and in experiment [4] was “inactive” in each case.
With `CCOC(=O)CC(=O)c1cc(F)c(Cl)nc1Cl`, the Potency entry in experiment [1], in experiment [2], in experiment [3] and in experiment [4] was “inactive” throughout.
`Nc1ccc2c(S(=O)(=O)O)cccc2c1S(=O)(=O)O`: the Potency result in experiment [1], in experiment [2], in experiment [3] and in experiment [4] was “inactive” in each case.
In the case of `CCOC(=O)c1ccc(O)c(O)c1`, the Potency entry in experiment [1], in experiment [2], in experiment [3] and in experiment [4] was “inactive” each time.
Take `[Cl][Eu]([Cl])[Cl]`: the Potency entry in experiment [1], in experiment [2], in experiment [3] and in experiment [4] was “inactive” throughout.
In the case of `CCCCCCCCc1ccc(Nc2ccc(CCCCCCCC)cc2)cc1`, the Potency result in experiment [1], in experiment [2], in experiment [3] and in experiment [4] was “inactive” in each case.
Turning to `COc1ccc(C2C(=O)c3ccccc3C2=O)cc1`, the Potency entry in experiment [1], in experiment [2], in experiment [3] and in experiment [4] was “inactive” throughout.
Take `C=C(C)C(=O)OCC(C)(C)COC(=O)C(=C)C`: the Potency entry in experiment [1], in experiment [2], in experiment [3] and in experiment [4] was “inactive” throughout.
Turning to `CCC(C)(Oc1ccc(C2(c3ccc(OC(C)(CC)C(=O)O)cc3)CCCCC2)cc1)C(=O)O` (stereo not drawn), the Potency result in experiment [1], in experiment [2], in experiment [3] and in experiment [4] was “inactive” in each case.
For the compound `Cc1cc(OI)c(C(C)C)cc1-c1cc(C(C)C)c(OI)cc1C`, the Potency entry in experiment [1], in experiment [2], in experiment [3] and in experiment [4] was “inactive” each time.
In the case of `NC(=O)c1c(Cl)cccc1Cl`, the Potency result in experiment [1], in experiment [2], in experiment [3] and in experiment [4] was “inactive” each time.
Take `[O-][n+]1cccc(CO)c1`: the Potency result in experiment [1], in experiment [2], in experiment [3] and in experiment [4] was “inactive” in each case.
With `CCCCCCCC/C=C\CCCCCCCC(=O)N(C)CC(=O)O`, the Potency result in experiment [1], in experiment [3] and in experiment [4] was “inactive” each time. Besides, the Potency in experiment [2] is 63.3 µM (active).
For `C[C@H]1NCc2cc(-c3ccc4c(=O)c(C(=O)O)cn(C5CC5)c4c3OC(F)F)ccc21`, the compound was classed as inactive in experiment [1], in experiment [2], in experiment [3] and in experiment [4].
With `C=CCON/C(CCC)=C1\C(=O)CC(C)(C)C(C(=O)OC)=C1O`, the Potency result in experiment [1], in experiment [2], in experiment [3] and in experiment [4] was “inactive” each time.
In the case of `Cc1ccc(C(C)c2ccc(C)c(C)c2)cc1C`, the Potency entry in experiment [1], in experiment [2], in experiment [3] and in experiment [4] was “inactive” in each case.
In the case of `CCCCN1C(=O)[C@@H]([C@H](O)C2CCCCC2)NC(=O)C12CCN(Cc1ccc(Oc3ccc(C(=O)O)cc3)cc1)CC2`, the Potency result in experiment [1], in experiment [2], in experiment [3] and in experiment [4] was “inactive” throughout.
On to `CCCCCCCC/C=C\CCCCCCCC(=O)OCCCC`, for which the activity, negative = inhibition in experiment [1] was 0.807% [at 23.6 µM]. The results for the activity change, negative = inhibition in experiment [2], in experiment [3] and in experiment [4] were 0.806% [at 23.6 µM], -0.0934% [at 23.8 µM] and 0.083% [at 23.6 µM], respectively.
As for `N#Cc1ccc(C/C(=N/NC(=O)Nc2ccc(OC(F)(F)F)cc2)c2cccc(C(F)(F)F)c2)cc1`, the Potency result in experiment [1], in experiment [2], in experiment [3] and in experiment [4] was “inactive” throughout.
`CCOC(=O)[C@H](CCc1ccccc1)N[C@H]1CS[C@H](c2cccs2)CN(CC(=O)O)C1=O`: the Potency result in experiment [1], in experiment [2], in experiment [3] and in experiment [4] was “inactive” in each case.
As to `CC(C)CCOC(=O)c1ccc(N(C)C)cc1`, the Potency result in experiment [1], in experiment [2], in experiment [3] and in experiment [4] was “inactive” each time.
Take `CCCCCCCC/C=C\CCCCCCCCO`: the Potency result in experiment [1], in experiment [2], in experiment [3] and in experiment [4] was “inactive” throughout.
Regarding `NCCC(O)(P(=O)(O)O)P(=O)(O)O`, the Potency entry in experiment [1], in experiment [2], in experiment [3] and in experiment [4] was “inactive” each time.
On to `CC1CCc2c(N3CCC(O)CC3)c(F)cc3c(=O)c(C(=O)O)cn1c23` (stereo not drawn), for which the Potency result in experiment [1], in experiment [2], in experiment [3] and in experiment [4] was “inactive” throughout.
In the case of `COCc1nnc(-c2ccc[n+]([O-])c2)n1-c1c(Cl)c(Cl)cc2[nH]c(=O)c(=O)[nH]c12`, the Potency entry in experiment [1], in experiment [2], in experiment [3] and in experiment [4] was “inactive” in each case.
